12-LOX inh – Primary qHTS assay for inhibitors of human arachidonate 12S-lipoxygenase (ALOX12): Round 2; 1.1% of 580,000 active; Polyunsaturated fatty acid lipoxygenase ALOX12 (Homo sapiens), P18054; purified 12hLO, xylenol orange hydroperoxide absorbance; Potency, µM (titrated, usually from 108 µM), for inactives: top-dose activity change, negative = inhibition, usual class: inhibitors; AID 1671190, 2021
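Purified human 12hLO (150 nM final) in 25 mM Hepes, 0.01% Triton X-100, pH 7.0 was preincubated 15 min at room temperature with compound. Then 40 uM arachidonic acid was added, 30 min. Hydroperoxide was read by Fe-XO absorbance ratio 573/405 nm.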
ELG1 repair inh – qHTS screen for small molecules that inhibit ELG1-dependent DNA repair in human embryonic kidney (HEK293T) cells expressing luciferase-tagged ELG1; HEK293T ELG1-luciferase reporter, luminescence, 16 h; DNA damage induced by 5-fluorouridine; Potency, µM (doses to about 46.1 µM), inactives show at the highest dose activity change, negative = inhibition, actives largely listed as inhibitors; 2.3% of 330,000 active; further: nearly all actives have a fitted effect of over 55% in size
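HEK293T cells expressing luciferase-tagged ELG1 (2,000/well) received 5-Fluorouridine plus compound or DMSO for 16 hr at 37 °C. Luciferase was read by ONE-Glo luminescence after 30 min at room temperature.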
RORgamma inh – qHTS for inhibitors of ROR gamma transcriptional activity; Nuclear receptor ROR-gamma (Mus musculus), P51450; Drosophila S2 Gal4-RORgamma UAS-luciferase reporter, 20 h; Potency, µM (series often up to 53.6 µM), inactives show at the highest dose activity change, negative = inhibition, actives largely listed as inhibitors; 5.4% of 310,000 active; AID 2551, 2010; further: nearly all actives have a fitted effect of over 60% in size
Target sequence (P51450 whole entry, looked up, the tested form may be a part): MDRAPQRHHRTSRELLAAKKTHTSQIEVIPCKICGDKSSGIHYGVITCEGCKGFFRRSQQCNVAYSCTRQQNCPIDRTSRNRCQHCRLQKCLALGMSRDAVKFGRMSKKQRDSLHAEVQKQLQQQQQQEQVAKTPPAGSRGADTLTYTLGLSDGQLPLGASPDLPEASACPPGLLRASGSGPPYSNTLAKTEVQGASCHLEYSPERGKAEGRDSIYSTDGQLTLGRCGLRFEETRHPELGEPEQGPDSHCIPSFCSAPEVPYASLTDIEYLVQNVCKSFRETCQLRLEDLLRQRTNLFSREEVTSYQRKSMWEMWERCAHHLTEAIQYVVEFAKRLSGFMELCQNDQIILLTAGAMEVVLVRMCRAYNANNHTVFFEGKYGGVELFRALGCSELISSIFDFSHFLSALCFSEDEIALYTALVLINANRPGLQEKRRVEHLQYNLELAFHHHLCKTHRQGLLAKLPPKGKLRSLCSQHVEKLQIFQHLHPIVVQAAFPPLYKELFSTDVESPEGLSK
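Schneider cells (Drosophila), stable Gal4 DBD–ROR gamma + UAS-luc; 1 hr cmpd preincubation; Cu2+ induction 700 uM final; 20 hr ambient; luminescence.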
TDP1 cell noCPT – qHTS for Inhibitors of human tyrosyl-DNA phosphodiesterase 1 (TDP1): qHTS in cells in absence of CPT | DT40 Tdp1-/- hTDP1 cells, no CPT, ATP luminescence, 48 h | Potency, µM (highest dose often 46.2 µM), without a hit: at the top dose activity change, negative = growth inhibition, hits mostly inhibitors | 15% of 420,000 active; further: nearly all actives have a fitted effect of over 55% in size
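Luminescent ATP content (CellTiter-Glo) served as the growth readout. Knockout chicken DT40 cells expressing human TDP1 were exposed to compounds without camptothecin for a minimum 48 hr at 37 °C.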
Gal4-VP16 FLuc – VP16 counterscreen qHTS for inhibitors of ROR gamma transcriptional activity; Drosophila S2 Gal4-VP16 UAS-luciferase, luminescence, 20 h; Potency, µM (highest dose often 53.6 µM), for the others: top-dose activity, negative = inhibition, actives largely listed as inhibitors; 3.5% of 310,000 active;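 further: Gal4-VP16 expression switched on by copper sulfate through the metallothionein promoter; nearly all actives have a fitted effect of over 50% in size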
TDP1 cell CPT – qHTS for Inhibitors of human tyrosyl-DNA phosphodiesterase 1 (TDP1): qHTS in cells in presence of CPT; chicken DT40 Tdp1-/-;hTDP1 cells + 20 nM CPT, ATP luminescence, 48 h; Potency, µM (titrated, usually from 46.2 µM), for the others: at the highest dose activity change, negative = growth inhibition, most hits filed as inhibitors; 12% of 420,000 active; further: nearly all actives have a fitted effect of over 55% in size
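Chicken DT40 Tdp1-/- cells complemented with human TDP1, 400 cells/well, exposed to compounds plus 20 nM camptothecin for at least 48 h at 37 C; viability read as ATP content by CellTiter-Glo luminescence.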
Active calls of the source: *; [ ] = another dose, or the depositor's remark. Sampled rows, rich in hits. Any-hit rate of the full collection: about 15%. The call rests on the fitted dose curve; in most records, active means well fitted curve in the direction sought with a large enough effect; inconclusive means small, poorly fitted or top-dose-only effect, or another doubt; inactive means no such curve, though single readings can be large; an effect the other way counts as inactive or inconclusive. On the % scale 0 is the no-effect control and ±100 the full control effect; potency means the concentration at half of the fitted maximal effect.

`O=C(c1ccccc1)N1c2ncnn2C2(CCCCC2)[C@@H]2CCCC[C@@H]21` gave 12-LOX inh -24%, TDP1 cell noCPT inconclusive and TDP1 cell CPT inconclusive.
`Fc1ccc(N/N=C/C=C/c2ccccc2)c(F)c1` gave 12-LOX inh 40µM*, ELG1 repair inh inconclusive, RORgamma inh -6%, TDP1 cell noCPT inconclusive, Gal4-VP16 FLuc inconclusive and TDP1 cell CPT inconclusive.
`O=C(O)C1Nc2ccccc2C2C=CCC12` (stereo not given) gave TDP1 cell noCPT -10% and TDP1 cell CPT inconclusive.
`O=C(Nc1ccc2c(c1)OCCCO2)c1ccccc1SCc1cccs1` gave 12-LOX inh 16µM*.
For Cc1ccccc1-c1cnc2[nH]cc(CC(=O)Nc3cccnc3)c2c1 the results were 12-LOX inh -16%[176 µM].
Screening O=c1oc2ccccc2c(NCC2CCCCC2)c1NS(=O)(=O)c1ccc(Cl)cc1 returned 12-LOX inh -13%.
Screening Cc1ccc(/C=C/c2onc(C)c2S(=O)(=O)N2CCC(C(=O)Nc3ccc(OC(F)(F)F)cc3)CC2)cc1 returned 12-LOX inh -14%, TDP1 cell noCPT 13µM* and TDP1 cell CPT 12µM*.
For C=CCn1c(SCc2nc3ccccc3o2)nc2ccccc2c1=O the results were 12-LOX inh 37%.
For CCCCOc1ccc(C(=O)N2CCC(C)CC2)cc1 the results were 12-LOX inh 12%, ELG1 repair inh 29%, RORgamma inh 19%, TDP1 cell noCPT -22%, Gal4-VP16 FLuc 12% and TDP1 cell CPT -21%.
`O=C(Nc1ccc(Oc2ccc(NC(=O)Nc3ccccc3Cl)cc2)cc1)Nc1ccccc1Cl` gave 12-LOX inh 23%, ELG1 repair inh -18%, RORgamma inh 2.5µM*, TDP1 cell noCPT 21µM*, Gal4-VP16 FLuc inconclusive and TDP1 cell CPT 18µM*.
For O=C(c1ccc(N2CC3CC(C2)[C@H]2CCCC(=O)N2C3)nc1)N1CCC(Cc2ccccc2)CC1 (stereo not given in full) the results were 12-LOX inh 14%.
For COC(=O)c1c(C)oc2ccc(N(C(=O)Oc3ccccc3)S(=O)(=O)c3ccc(C(C)(C)C)cc3)cc12 the results were 12-LOX inh -5%, TDP1 cell noCPT 1.5µM* and TDP1 cell CPT 3.7µM*.
`Cc1ncsc1CCC(=O)N1CCCC(Nc2ccc(C(C)C)cc2)C1` (stereo not given) gave 12-LOX inh 400%, ELG1 repair inh -10%, RORgamma inh 40%, TDP1 cell noCPT 26µM*, Gal4-VP16 FLuc 0% and TDP1 cell CPT inconclusive.
For O=C(Nc1c(C(=O)Nc2cccc(C(F)(F)F)c2)oc2ccccc12)c1cc(=O)c2ccccc2o1 the results were 12-LOX inh 3%, TDP1 cell noCPT inconclusive and TDP1 cell CPT 4.1µM*.
`CC(=O)Nc1ccc(NC(=O)c2ccc(-n3c(C)ccc3C)cc2)cc1` gave 12-LOX inh 4%, ELG1 repair inh 2%, RORgamma inh -22%, TDP1 cell noCPT 16µM*, Gal4-VP16 FLuc 7% and TDP1 cell CPT inconclusive.

Bioassay records: PubChem BioAssay, National Center for Advancing Translational Sciences (NCATS)
